Test results as given in a collection of fitness landscapes (doi:10.1016/j.celrep.2020.107928).
Over roughly 81,000 sequences, “one-hybrid fitness for binding NBS DNA” has its median near -0.1; the highest 2% begin near 0.36. Many of the other results were omitted from the sample, so the highest values are more common in it than they were.

B1: Caulobacter ParB omega fusion; a variant is named by its letters at X, in order, B8GW30 (parent)
chain: MESVVVGEPGMSEGRRGLGRGLSALLGEVDAAPAQAPGEQLGGSREAPIEILQRNPDQPRRTFREEDLEDLSNSIREKGVLQPILVRPSPDTAGEYQIVAGERAWRAAQRAGLKTVPIMVRELDDLAVLEIGIIENVQRADLNVLEEALSYKVLMEKFERTQENIAQTIGKSXSHVANXMRLLXLPDEVQSYLVSGELTAXHARAIAAAADPVALAKQIIEGGLSVRETEALARKAPNLSAGKSKGGRPPRVKDTDTQALESDLSSVLGLDVSIDHRGSTGTLTITYATLEQLDDLCNRLTRGI

Variants of: B1
Test: one-hybrid fitness for binding NBS DNA (the Noc-binding site; scaled: cognate 1, non-cognate 0); higher = stronger binding
Details: with NBS DNA site
Method in brief: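 Values were rescaled so that cognate is 1 and non-cognate is 0. Each is a fitness, the log change in a variant's read ratio to wild type from Illumina reads of plasmids before and after selection, with three replicate libraries pooled and variants under 10 reads dropped. Selection of the Caulobacter ParB libraries, four specificity codons randomised, used E. coli USO with a HIS3 reporter, site 19 bp from the promoter, on M9-minus-histidine with 0.1 mM IPTG and 5 mM 3-AT for 48 hours at 37°C.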

one-hybrid fitness for binding NBS DNA, 0.478:
QCRK

one-hybrid fitness for binding NBS DNA, 0.539:
KRMT

one-hybrid fitness for binding NBS DNA, 0.599:
QCCR

one-hybrid fitness for binding NBS DNA, 0.421:
RASS

one-hybrid fitness for binding NBS DNA, 0.241:
RYFR

one-hybrid fitness for binding NBS DNA, 0.465:
QVNR

one-hybrid fitness for binding NBS DNA, 0.554:
RINT

one-hybrid fitness for binding NBS DNA, 0.438:
RHSS

one-hybrid fitness for binding NBS DNA, 0.432:
RYGR

one-hybrid fitness for binding NBS DNA, 0.503:
RSNT

one-hybrid fitness for binding NBS DNA, 0.51:
KRMR

one-hybrid fitness for binding NBS DNA, 0.589:
RCNT

one-hybrid fitness for binding NBS DNA, 0.726:
RYRR

one-hybrid fitness for binding NBS DNA, 0.679:
QTCR

one-hybrid fitness for binding NBS DNA, 0.245:
QERR

one-hybrid fitness for binding NBS DNA, 0.436:
QVHR

one-hybrid fitness for binding NBS DNA, 0.387:
QMRK

one-hybrid fitness for binding NBS DNA, 0.44:
RYQR

one-hybrid fitness for binding NBS DNA, 0.272:
QACS

one-hybrid fitness for binding NBS DNA, 0.43:
RYAR

one-hybrid fitness for binding NBS DNA, 0.26:
RMNH

one-hybrid fitness for binding NBS DNA, 0.269:
RYVR
RYWR

one-hybrid fitness for binding NBS DNA, 0.447:
QACR

one-hybrid fitness for binding NBS DNA, 0.471:
RYHR

one-hybrid fitness for binding NBS DNA, 0.377:
QVNS
QICR
RYCR

one-hybrid fitness for binding NBS DNA, 0.284:
RTDT

one-hybrid fitness for binding NBS DNA, 0.867:
QIRR

one-hybrid fitness for binding NBS DNA, 0.595:
CGAE

one-hybrid fitness for binding NBS DNA, 0.439:
RMSS

one-hybrid fitness for binding NBS DNA, 0.384:
QVAR

one-hybrid fitness for binding NBS DNA, 0.306:
QVYR

one-hybrid fitness for binding NBS DNA, 0.396:
KRMS

one-hybrid fitness for binding NBS DNA, 0.437:
RSSS

one-hybrid fitness for binding NBS DNA, 0.364:
TRHT

one-hybrid fitness for binding NBS DNA, 0.458:
QSYR

one-hybrid fitness for binding NBS DNA, 0.483:
LRRR

one-hybrid fitness for binding NBS DNA, 0.368:
QVQR

one-hybrid fitness for binding NBS DNA, 0.209:
RYNH

one-hybrid fitness for binding NBS DNA, 0.508:
RHNT

one-hybrid fitness for binding NBS DNA, 0.275:
QDRR

one-hybrid fitness for binding NBS DNA, 0.519:
QKCR
RYNR

one-hybrid fitness for binding NBS DNA, 0.496:
RANT

one-hybrid fitness for binding NBS DNA, 0.429:
QKRK

one-hybrid fitness for binding NBS DNA, ≤ 0.2:
VPAP
YAMK
GQTK
INGE
QVQS
QVDR
QVND
QVNN
QVQN
QVDS
QVRD
SVQD
CSRY
EQAR
RYPY
WMPP
AHEF
GQCW
EIHG
GPST
VMSA
LYRR
GDTA
QVSD
QVSN
QVGD
QVAH
QVGP
GHLS
CPPV
SSGL
QAQG
VSSH
ELVL
DGRA
PHAM
TTRG
QVHD
QVHN
QVKG
SFPV
PNKV
CGYT
FDPN
SLHW
LRDR
LRYR
LRGN
TTRD
YFPL
PYKL
RKSP
RLSN
RKSN
RHSP
RLSD
RPSS
RHSN
TAMR
PIWS
TISQ
GDNM
KDTE
EWSR
APCT
RSSD
RSSP
RASN
RASH
RMSD
RMSH
LPKA
QSPH
HLSL
NDNR
NAKL
QILN
TTWI
SQRH
QPCR
QECR
QKCM
QKCD
QMCM
QACH
SHHD
AWRT
FPKF
NPPH
KTTD
EIVG
PQLT
LLMK
QTCG
QSCD
QTCF
QHCN
QICG
QSCN
SPDS
SFYS
PAKH
GLKV
DMTR
PHDI
QGYR
QSYD
HTCT
HKQR
IERR
GCNT
VMRG
EMRQ
IITW
YLQI
KCMR
KCMT
KSMR
KRMD
DRMT
KRMN
TALF
RANP
RINP
RTNN
RADT
RSDT
RIDT
RSNN
WWTD
LSRK
SSTW
ASEC
SYLM
SHDP
PPLD
IVCR
GYLC
RPNT
RHND
ADTR
WVAC
TAAM
SGRG
CNSI
HRTD
KSYC
QPYR
GWMI
TGPP
RGHW
KLGK
AATY
KFTC
SYMR
GWRK
FEGS
RYHH
RYHP
RYSP
RYKG
RYSD
THIG
RYQN
RYQP
RYGH
RYPR
RYGP
QYAV
ENTF
ECNK
PSCV
ALDS
AKVC
RYCD
RYCN
RYAP
REYM
RFAG
QAYK
QCYK
QSYK
QPRK
QADK
QMYK
QMDK
GVLR
WSLR
LIRR
KRDL
YEVL
QKDK
QKNK
QTYK
QTDK
YNVR
VWSR
HGEV
TVPQ
FGFR
CGYR
NGAE
FGYR
CGFR
CGVE
ITGA
QREE
CKNS
ATHI
YEAF
WRNM

one-hybrid fitness for binding NBS DNA, 0.404:
RYYR

one-hybrid fitness for binding NBS DNA, 0.77:
QVRR

one-hybrid fitness for binding NBS DNA, 0.279:
QHCS
RFNT

one-hybrid fitness for binding NBS DNA, 0.302:
QVFR

one-hybrid fitness for binding NBS DNA, 0.509:
QMCR

one-hybrid fitness for binding NBS DNA, 0.452:
LRKR
RYSR

one-hybrid fitness for binding NBS DNA, 0.522:
RCSS

one-hybrid fitness for binding NBS DNA, 0.226:
RMDT

one-hybrid fitness for binding NBS DNA, 0.38:
QVSR

one-hybrid fitness for binding NBS DNA, 0.355:
QWRR

one-hybrid fitness for binding NBS DNA, 0.411:
RLSS

one-hybrid fitness for binding NBS DNA, 0.482:
QVRS

one-hybrid fitness for binding NBS DNA, 0.544:
RKSS

one-hybrid fitness for binding NBS DNA, 0.441:
CGAR

one-hybrid fitness for binding NBS DNA, 0.216:
QICS

one-hybrid fitness for binding NBS DNA, 0.212:
QMCY

one-hybrid fitness for binding NBS DNA, 0.336:
QLRK

one-hybrid fitness for binding NBS DNA, 0.33:
QGRR

one-hybrid fitness for binding NBS DNA, 0.354:
RYLR

one-hybrid fitness for binding NBS DNA, 0.385:
FGAR

one-hybrid fitness for binding NBS DNA, 0.473:
QHCR

one-hybrid fitness for binding NBS DNA, 0.207:
LCKR
LRVR
RYDR

one-hybrid fitness for binding NBS DNA, 0.37:
QARK

one-hybrid fitness for binding NBS DNA, 0.606:
QCYR

one-hybrid fitness for binding NBS DNA, 0.376:
QSRK

one-hybrid fitness for binding NBS DNA, 0.203:
QIPR
RYIR

one-hybrid fitness for binding NBS DNA, 0.202:
QVYS

one-hybrid fitness for binding NBS DNA, 0.258:
RHDT

one-hybrid fitness for binding NBS DNA, 0.305:
QVLR

one-hybrid fitness for binding NBS DNA, 0.285:
QVVR

one-hybrid fitness for binding NBS DNA, 0.546:
RMNT
QTRK

one-hybrid fitness for binding NBS DNA, 0.426:
QVGR

one-hybrid fitness for binding NBS DNA, 0.744:
RYKR

one-hybrid fitness for binding NBS DNA, 0.201:
QWYR

one-hybrid fitness for binding NBS DNA, 1.13:
QCRR

one-hybrid fitness for binding NBS DNA, 1:
QSRR

one-hybrid fitness for binding NBS DNA, 0.786:
QVKR

one-hybrid fitness for binding NBS DNA, 0.231:
RFSS

one-hybrid fitness for binding NBS DNA, 0.365:
QPRR

one-hybrid fitness for binding NBS DNA, 0.636:
RTNT

one-hybrid fitness for binding NBS DNA, 0.493:
QSCR

one-hybrid fitness for binding NBS DNA, 0.348:
QIYR
